Assay outcomes as filed in PubChem BioAssay.
TGFb SMAD3 inh = inhibitors of TGF-b signaling | HepG2 CAGA-GFP TGF-b/SMAD3 reporter, GFP fluorescence, 18 h; TGF-beta stimulated, 500 pg/mL final | Potency, µM (doses to about 46.1 µM), without a hit: at the top dose activity, negative = inhibition, actives largely listed as inhibitors | 1.2% of 410,000 active; also: potency is read from the fitted curve at half-maximal effect; % is scaled to controls: 0 for no effect and ±100 for the full control effect; nearly all actives have a fitted effect of over 65% in size
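Per well, imaged GFP fluorescence of HEPG2 CAGA-GFP cells gives the signal; cells get compound, then TGF-beta (500 pg/mL final), 18 h at 37 degrees C; %Activity versus -TGF-beta and +DMSO controls.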
ATXN viability = viability counter-screen for ATXN expression inhibitors. S2 cells (HEK-293 line with an ATXN2-luciferase reporter) viability, CellTiter-Fluor protease fluorescence, 24 h. Potency, µM (series often up to 56.7 µM), usual class: cytotoxic. 0.49% of 400,000 active. AID 651635; also: potency is read from the fitted curve at half-maximal effect; nearly all actives have a fitted effect of over 40% in size
IL1B secr inh = inhibitors of inflammasome signaling (IL-1 beta secretion); THP-1 LPS/ATP IL-1B secretion, AlphaLISA, 16 h; stronger effect = lower value; AID 743279; 4.7% of 360,000 active; activity change, % at 57.5 µM; in the data active = activity change below about -50%; inconclusive = mostly about -30% to -49%; also: % is scaled to controls: 0 for no effect and ±100 for the full control effect
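THP-1 cells pretreated 1 hr with compounds (up to 57.5 uM final), then stimulated with LPS (250 ng/mL final) plus ATP (1.25 mM final); secreted IL-1B measured by AlphaLISA after 16 hr, decreased signal indicating inhibition.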
HepG2 viability = HepG2 cytotoxicity, counter-screen for TGF-b inhibitors; HepG2 CAGA-GFP viability, ATP luminescence, 18 h; Potency, µM (highest dose often 46.1 µM), inactives show at the top dose activity change, negative = cytotoxicity, hits mostly cytotoxic; 0.76% of 410,000 active; AID 588856; also: potency is read from the fitted curve at half-maximal effect
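CellTiter-Glo luminescence gave cytotoxicity after 18 hours at 37 degrees C. The cells were HepG2 CAGA-GFP in 1% FBS DMEM, stimulated with 500 pg/mL TGF-beta after compound addition. %Activity was normalised to no-cell wells (complete cell-killing) and DMSO (no toxicity), and curves were fitted and classified.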
ATXN2 expr inh = ATXN2 expression inhibition; Potency, µM (titrated, usually from 57 µM), without a hit: top-dose activity change, negative = inhibition, most hits filed as inhibitors; HEK-293 ATXN2-luciferase reporter, luminescence, 24 h; 0.72% of 360,000 active; also: potency is read from the fitted curve at half-maximal effect; % is scaled to controls: 0 for no effect and ±100 for the full control effect; nearly all actives have a fitted effect of over 55% in size
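ATXN2-luciferase reporter cells (luciferase flanked by upstream and downstream ATXN2 gene portions) were treated 24 h at 37 °C with compounds at up to 57 uM. SteadyGlo luminescence gave expression; GF-AFC fluorescence gave viability.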
Starred values were filed as active, the others as inactive; [ ] = remark or other dose. Compounds with a hit are over-represented: about 5.7% of the library has one in this group of screens. Unless noted, calls follow the shape of the dose curve; as a rule, active = well fitted curve in the direction sought with a large enough effect; inconclusive = small, poorly fitted or top-dose-only effect, or another doubt; inactive = no such curve, though single readings can be large; an effect the other way counts as inactive or inconclusive.

C[C@@H]1CN(C(=O)c2nc3ccc(Cl)cn3c2CNCC[C@@H]2C[C@@H]3C=C[C@H]2C3)C[C@H](C)O1 was read as TGFb SMAD3 inh 1%, ATXN viability inactive, IL1B secr inh -3, HepG2 viability 2% and ATXN2 expr inh -8%[11.3 µM].
CC(C)(C)c1nnc2sc(SCC(=O)N3CCCCC3)nn2c1=O was read as TGFb SMAD3 inh -18%, ATXN viability inactive, IL1B secr inh -92*, HepG2 viability 1% and ATXN2 expr inh 1%.
Cc1ccccc1CN1C(=O)C(O)(c2c[nH]c3ccccc23)c2cc(Cl)ccc21 (stereo unspecified) was read as TGFb SMAD3 inh 16µM*, ATXN viability inactive, HepG2 viability 11µM* and ATXN2 expr inh -24%.
For CN1/C(=C/c2cc[n+](C)c3ccccc23)C=Cc2ccccc21 the results were TGFb SMAD3 inh inconclusive, ATXN viability inconclusive, IL1B secr inh -97*, HepG2 viability -17% and ATXN2 expr inh 3.8µM*.
`CC1(Cc2ccc(Cl)c(Cl)c2)C(=O)Nc2c(Cl)ccc(Cl)c21` (stereo unspecified) gave TGFb SMAD3 inh inconclusive, ATXN viability inconclusive, IL1B secr inh 27, HepG2 viability -100% and ATXN2 expr inh inconclusive.
Screening c1ccc2c(c1)CCN(C1=Nc3cccc4cccc1c34)C2 returned TGFb SMAD3 inh -30%, ATXN viability inactive, IL1B secr inh -91*, HepG2 viability -24% and ATXN2 expr inh -3%.
`CCOC(=O)c1ccc(NC(=S)N(CCCN2CCCC2)Cc2ccco2)cc1` gave TGFb SMAD3 inh 8%, ATXN viability inactive, IL1B secr inh -67*, HepG2 viability -21% and ATXN2 expr inh -3%.
`COc1ccc(C(O)c2nc(-c3cccc(C(F)(F)F)c3)cs2)cc1` (stereo unspecified) gave TGFb SMAD3 inh inconclusive, ATXN viability inconclusive, IL1B secr inh 20, HepG2 viability -43% and ATXN2 expr inh inconclusive.
`CN1CCN(CCC(=O)N2c3ccccc3Sc3ccc(Cl)cc32)CC1` gave TGFb SMAD3 inh -6%, IL1B secr inh -28 and HepG2 viability -40%.
For Cc1nc2ccccn2c1-c1csc(Nc2cccc(C(=O)O)c2)n1 the results were TGFb SMAD3 inh 0%, ATXN viability inactive, IL1B secr inh 30, HepG2 viability -2% and ATXN2 expr inh -12%.
For COc1ccccc1CN1CCOc2ccc(C(C)(O)COc3ccccc3)cc2C1 (stereo unspecified) the results were ATXN viability inactive.
`CCN(Cc1ccncc1)Cc1ccc2c(c1)CN(C(=O)c1ccccc1-n1cccn1)CCO2` gave ATXN viability inactive.
For CCc1nc2c(OCc3ccc(Cl)cc3Cl)cccn2c1N(C)C(=O)c1ccccc1F the results were TGFb SMAD3 inh inconclusive, ATXN viability inconclusive, IL1B secr inh -27, HepG2 viability -61% and ATXN2 expr inh inconclusive.
`COc1ccc(-c2cc(CNc3nc(NC(C)C)nc4cc(-c5ccccc5)sc34)on2)cc1` gave TGFb SMAD3 inh inconclusive, ATXN viability inconclusive, IL1B secr inh -107*, HepG2 viability -97% and ATXN2 expr inh inconclusive.
CCN(CC)c1ccc2nc3c4ccccc4c(=O)cc-3oc2c1 was read as TGFb SMAD3 inh -2%, ATXN viability inactive, IL1B secr inh -25, HepG2 viability -7% and ATXN2 expr inh 107%.
For Cc1ccccc1-c1cc(C(=O)Nc2sc(C)c(C)c2C(N)=O)c2ccccc2n1 the results were TGFb SMAD3 inh inconclusive, ATXN viability inconclusive, IL1B secr inh -15, HepG2 viability -44% and ATXN2 expr inh inconclusive.
`O=C(Cn1ncc(Cl)c(Cl)c1=O)NC1CCS(=O)(=O)C1` (stereo unspecified) gave TGFb SMAD3 inh 8%, ATXN viability inactive, IL1B secr inh -6, HepG2 viability 4% and ATXN2 expr inh 1%.
For CCc1ccc(CNC(=O)CCN2C(=O)COc3ccccc32)cc1 the results were TGFb SMAD3 inh -37% and HepG2 viability -8%.
`CCCCNc1nc(-c2ccccc2)cc(C(F)(F)F)c1C(N)=O` gave TGFb SMAD3 inh inconclusive, ATXN viability inactive, IL1B secr inh -70*, HepG2 viability -41% and ATXN2 expr inh 6%.
C=CCn1cnc2c(c1=O)c1nc3ccccc3nc1n2/N=C/c1cccc(OC)c1OC was read as TGFb SMAD3 inh 6%, ATXN viability inconclusive, IL1B secr inh -52*, HepG2 viability 3% and ATXN2 expr inh -18%.
Screening Oc1ccc(-c2ccc(-c3cc(Nc4cccc(CNC5CC5)c4)n[nH]3)cc2)c(O)c1 returned ATXN2 expr inh 2.4µM*.
Cc1ccc(C(=O)NCC(c2ccc3c(c2)OCO3)N2CCN(c3ccc(F)cc3)CC2)cc1 (stereo unspecified) was read as TGFb SMAD3 inh inconclusive, ATXN viability inconclusive, HepG2 viability -35% and ATXN2 expr inh inconclusive.
For CCOC(=O)c1scc(-c2ccc(C)cc2)c1S(=O)(=O)Nc1ccc(OC)c(Cl)c1 the results were TGFb SMAD3 inh inconclusive, ATXN viability inactive, HepG2 viability -35% and ATXN2 expr inh -4%.
Cc1cc(C(=O)CSc2nn3c(=O)c(C(C)(C)C)nnc3s2)c(C)n1-c1ccc(F)cc1 was read as TGFb SMAD3 inh -26%, ATXN viability inactive, IL1B secr inh 8, HepG2 viability -6% and ATXN2 expr inh 24%.
Screening O=C(NCC(c1ccco1)S(=O)(=O)c1cccs1)c1ccc(F)c(F)c1 (stereo unspecified) returned TGFb SMAD3 inh -12% and HepG2 viability -14%.
`Cn1c2c(c(=O)n(C)c1=O)C(c1ccc(F)cc1)C(C#N)=C(N)O2` (stereo unspecified) gave TGFb SMAD3 inh 0%, ATXN viability inactive, IL1B secr inh -69*, HepG2 viability 0% and ATXN2 expr inh -2%[11.3 µM].
For O=C(CNCc1ccccc1)Nc1ccc(Oc2ccccc2)cc1 the results were TGFb SMAD3 inh 0%, ATXN viability inactive, IL1B secr inh -58*, HepG2 viability -1% and ATXN2 expr inh -7%[11.3 µM].
Screening O=C(NCc1nc2ccccc2[nH]1)C1=C[C@H](c2ccc(C(F)(F)F)cc2)C[C@H](OCc2ccc(CO)cc2)O1 returned TGFb SMAD3 inh 11µM*, ATXN viability inconclusive, IL1B secr inh inconclusive, HepG2 viability -31% and ATXN2 expr inh inconclusive.
`COc1cc(Nc2nc3c(S(=O)(=O)c4ccc(C)c(C)c4)nnn3c3ccsc23)cc(OC)c1` gave TGFb SMAD3 inh -6% and HepG2 viability -4%.
`CC(C)(C)c1ccc(OCCn2c(CCNC(=O)C3CCCCC3)nc3ccccc32)cc1` gave TGFb SMAD3 inh 20µM* and HepG2 viability -78%.
